# Source: PubChem BioAssay (EPA / NIEHS)
# The source made the active and inactive calls. The calls were made as follows: active = hit-call score of the fitted dose curve at least 0.9, where 1 is the maximum; inactive = score below 0.9.
# Assay: BSK_SAg_Proliferation: Cell Proliferation Assessment in the BioMAP Diversity Plus: SAg Assay (AID 2283095)
# Conditions: primary human HUVEC with PBMC
# Protocol: BSK_SAg is a cell-based, multiplexed-readout assay that uses umbilical vein endothelium and peripheral blood mononuclear cells, a human vascular primary cell co-culture, with measurements taken at 24 hours after chemical dosing in a 96-well plate.BSK_SAg_Proliferation is an assay component in the BSK_SAg assay. It measures protein content, a form of viability reporter, as detected with absorbance signals by Sulforhodamine staining technology. Data from the assay component BSK_SAg_Proliferation was analyzed into 1 assay endpoint. This assay endpoint, BSK_SAg_Proliferation, was analyzed with bidirectional fitting relative to DMSO as the negative control and baseline of activity. Using a type of viability reporter, measures of total protein for gain or loss-of-signal activity can be used to understand the viability at the cellular-level. Furthermore, this assay endpoint can be referred to as a secondary readout, because this assay has produced multiple assay endpoints where this one serves a viability function. To generalize the intended target to other relatable targets, this assay endpoint is annotated to the cell cycle intended target family, where the subfamily is proliferation.
# The levels of cell surface (or secreted, indicated by the prefix "s") biomarker endpoints were measured by ELISA. Overt cytotoxicity to cells in confluent adherent cultures (all systems other than the BT system) was assessed by measuring total protein levels using sulforhodamine B (SRB) staining in parallel cultures at the time of biomarker measurements, indicated as SRB endpoints. For proliferation assays for adherent cell types, individual cell types are cultured at sub-confluence and relative cell numbers quantified by SRB staining at time points optimized for each system (48 h: 3C and CASM3C systems; 72 h: BT and HDF3CGF systems; 96 h: SAg system). SRB was performed by staining cells with 0.1% SRB after fixation with 10% TCA and reading wells at 560 nm.Viability and proliferation of PBMC (T cells) was quantified by Alamar Blue reduction for the SAg and BT systems. For PBMC viability (referred to as PBMC Cytotoxicity within the assay endpoint names), cells were plated (75,000/well in a 96-well plate) and then chemical samples added for 1 h before addition of activators, SEB and TSST-1 (20 ng/mL final concentration each). Cells were incubated for 90 h. Then, Alamar Blue (20 uL/well) (Invitrogen, Cat DAL1100) was added for 6 h, and the plates were read with a fluorescence microplate reader at 546/580 nm (excitation/emission). For PBMC proliferation, cells were plated and activated as above but incubated for only 16 h prior to addition of Alamar Blue. Plates were read after 6 h.
SMILES,AC50,outcome
CSC(=O)c1c(C(F)F)nc(C(F)(F)F)c(C(=O)SC)c1CC(C)C,28.6 µM (active),
Cc1nc(N(C)C)nc(OC(=O)N(C)C)c1C,,inactive
O=C(Nc1ccccc1-c1ccc(Cl)cc1)c1cccnc1Cl,,inactive
O=C1C2CC=CCC2C(=O)N1SC(Cl)(Cl)Cl (stereo not given),28.7 µM (active),
O=c1n(Cl)c(=O)n(Cl)c(=O)n1Cl,,inactive
CS(=O)(=O)c1cc(C(F)(F)F)ccc1C(=O)c1cnoc1C1CC1,,inactive
CS(=O)(=O)c1ccc(C(=O)C2C(=O)CCCC2=O)c([N+](=O)[O-])c1,,inactive
CCCCOCN(C(=O)CCl)c1c(CC)cccc1CC,22.2 µM (active),
CCN(CC)c1nc(C)cc(OP(=S)(OC)OC)n1,37 µM (active),
CCN(CC)C(=O)C(C)Oc1cccc2ccccc12 (stereo not given),,inactive
CN/C(=N\[N+](=O)[O-])NCc1cnc(Cl)s1,,inactive
CN=C=S,13.7 µM (active),
CO/N=C(/C1=NOCCO1)c1ccccc1Oc1ncnc(Oc2ccccc2Cl)c1F,15.8 µM (active),
OC(c1ccc(Cl)cc1)(c1ccc(Cl)cc1)C(Cl)(Cl)Cl,15 µM (active),
O=C(O)c1c(Cl)ccc2cc(Cl)cnc12,,inactive
COC(=O)NS(=O)(=O)c1ccc(N)cc1,,inactive
CC(C)NC(=O)N1CC(=O)N(c2cc(Cl)cc(Cl)c2)C1=O,,inactive
CCCN(CC)CC1COC2(CCC(C(C)(C)C)CC2)O1 (stereo not given),6.99 µM (active),
Cn1c(-c2ccccc2)cc(-c2ccccc2)[n+]1C,3.16 µM (active),
COC(=O)NC(=S)Nc1ccccc1NC(=S)NC(=O)OC,19.2 µM (active),

SMILES,AC50,outcome
Nc1c(Cl)c(F)nc(OCC(=O)O)c1Cl,,inactive
COCC(=O)N(c1c(C)cccc1C)C(C)C(=O)OC (stereo not given),,inactive
CCNC(=O)NC(=O)C(C#N)=NOC,,inactive
CC(C)N1C(=O)c2ccccc2NS1(=O)=O,,inactive
COP(=S)(OC)SCn1nnc2ccccc2c1=O,30.2 µM (active),
COCc1cnc(C2=NC(C)(C(C)C)C(=O)N2)c(C(=O)O)c1 (stereo not given),,inactive
COP(=O)(OC)O/C(C)=C/C(=O)N(C)C,,inactive
COC(=O)N(C(=O)N1CO[C@@]2(C(=O)OC)Cc3cc(Cl)ccc3C2=N1)c1ccc(OC(F)(F)F)cc1,7.29 µM (active),
N#Cc1c(Cl)cccc1Cl,,inactive
COCC(C)N(C(=O)CCl)c1c(C)csc1C (stereo not given),,inactive
COc1cc(Cl)c(OC)cc1Cl,,inactive
CNC(=O)N(C)c1nnc(C(C)(C)C)s1,,inactive
CC1(C)C(C=C(Cl)Cl)C1C(=O)OC(C#N)c1cccc(Oc2ccccc2)c1 (stereo not given),29.4 µM (active),
CC(C)Oc1cccc(NC(=O)c2ccccc2C(F)(F)F)c1,,inactive
Nc1cnn(-c2ccccc2)c(=O)c1Cl,,inactive
COC(=O)c1c(C(F)F)nc(C(F)(F)F)c(C2=NCCS2)c1CC(C)C,14.6 µM (active),
CC(C)(C)C(=O)C(Oc1ccc(Cl)cc1)n1cncn1 (stereo not given),,inactive
CCNP(=S)(OC)O/C(C)=C/C(=O)OC(C)C (stereo not given),,inactive
COc1ccc(-c2ccccc2)cc1NNC(=O)OC(C)C,,inactive
Cc1c(COC(=O)[C@@H]2[C@H](/C=C(\Cl)C(F)(F)F)C2(C)C)cccc1-c1ccccc1,14.1 µM (active),
